Measurements from publication PMC10812921, “Transcriptional Coactivator BOB1 (OBF1, OCA-B) Modulates the Specificity of DNA Recognition by the POU-Domain Factors OCT1 and OCT2 in a Monomeric Configuration”.

Tests used:
POU1 (OCT1 POU domain) = POU1 (OCT1 POU domain) (human, UniProt P14859 260-458); test: EMSA-SELEX-seq; no BOB1; 20 mM Tris-HCl pH 7.6, 140 mM NaCl, 10% glycerol, 0.5 mM EDTA, 0.05% Triton X-100, 0.1 mg/mL BSA, 0.1 mg/mL poly(dI-dC), 5 mM DTT, room temperature, 20 min; high values mean tight binding; conditions: protein: recombinant; dsDNA, one strand shown
How it was run: (§1)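 With or without 28 ng coactivator protein, 30 ng of tagged POU-domain protein was combined with 300 ng of a PCR-amplified double-stranded random 35-nt library in 20 μL Tris–HCl pH 7.6 binding buffer for 20 min at RT. The protein came from E. coli BL21 and had been purified under denaturing conditions and renatured. Four rounds of cutting complex bands from native 6% PAGE, elution and PCR amplification preceded Illumina sequencing. The binding preference figure is the percentage of sequenced 8-mers matching a motif pattern.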

POU2 (OCT2 POU domain) = molecular target: T1, POU2 (OCT2 POU domain) (human, UniProt P09086 175-386); test: as above; conditions: protein: recombinant; dsDNA, one strand shown
T1 sequence: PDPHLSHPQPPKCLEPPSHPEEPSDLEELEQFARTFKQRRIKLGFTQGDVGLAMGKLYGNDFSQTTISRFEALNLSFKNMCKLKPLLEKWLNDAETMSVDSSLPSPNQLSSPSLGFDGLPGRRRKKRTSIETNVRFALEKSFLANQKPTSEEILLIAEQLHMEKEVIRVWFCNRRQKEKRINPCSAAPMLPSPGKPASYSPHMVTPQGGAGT
How it was run: as §1

[1] = molecular target: POU1 (OCT1 POU domain);BOB1 (OBF1, OCA-B) (human;human, UniProt P14859;Q16633 260-458;1-256, |); test: EMSA-SELEX-seq; with BOB1 (ternary complex band); 20 mM Tris-HCl pH 7.6, 140 mM NaCl, 10% glycerol, 0.5 mM EDTA, 0.05% Triton X-100, 0.1 mg/mL BSA, 0.1 mg/mL poly(dI-dC), 5 mM DTT, room temperature, 20 min; high values mean tight binding; conditions: protein: recombinant;recombinant; copies: 1;1; dsDNA, one strand shown
How it was run: as §1

[2] = molecular target: T2, POU2 (OCT2 POU domain);BOB1 (OBF1, OCA-B) (human;human, UniProt P09086;Q16633 175-386;1-256, |); test: as above; conditions: protein: recombinant;recombinant; copies: 1;1; dsDNA, one strand shown
T2 sequence 1: T1 sequence
T2 sequence 2: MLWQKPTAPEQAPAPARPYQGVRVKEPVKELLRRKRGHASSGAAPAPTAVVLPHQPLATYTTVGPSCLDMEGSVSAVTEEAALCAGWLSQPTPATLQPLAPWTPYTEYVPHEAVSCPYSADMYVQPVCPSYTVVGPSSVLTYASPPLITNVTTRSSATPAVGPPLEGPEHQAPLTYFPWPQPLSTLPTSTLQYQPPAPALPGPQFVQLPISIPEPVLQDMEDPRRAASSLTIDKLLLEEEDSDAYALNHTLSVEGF
How it was run: as §1

POU1 (OCT1 POU domain), sequence (P14859 260-458): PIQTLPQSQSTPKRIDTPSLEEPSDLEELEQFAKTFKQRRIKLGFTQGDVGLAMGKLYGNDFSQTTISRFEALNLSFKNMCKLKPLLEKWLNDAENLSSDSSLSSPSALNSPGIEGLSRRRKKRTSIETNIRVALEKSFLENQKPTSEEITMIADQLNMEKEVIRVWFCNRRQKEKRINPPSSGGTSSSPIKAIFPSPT

| Sequence | binding signal (POU1 (OCT1 POU domain)) | binding signal (POU2 (OCT2 POU domain)) | binding signal [1] | binding signal [2] |
| --- | --- | --- | --- | --- |
| AATATAAA | 0.156 % of ANNNNAAN 8-mers | 0.178 % of ANNNNAAN 8-mers | 0.107 % of ANNNNAAN 8-mers | 0.101 % of ANNNNAAN 8-mers |
| AGAGAAAT | 0.0679 % of ANNNNAAN 8-mers | 0.0708 % of ANNNNAAN 8-mers | 0.0753 % of ANNNNAAN 8-mers | 0.0784 % of ANNNNAAN 8-mers |
| ATAGTAAG | 0.0633 % of ANNNNAAN 8-mers | 0.0806 % of ANNNNAAN 8-mers | 0.0656 % of ANNNNAAN 8-mers | 0.0619 % of ANNNNAAN 8-mers |
| ATACTAAC | 0.0347 % of ANNNNAAN 8-mers | 0.0293 % of ANNNNAAN 8-mers | 0.0304 % of ANNNNAAN 8-mers | 0.0396 % of ANNNNAAN 8-mers |
| ACCTAAAC | 0.013 % of ANNNNAAN 8-mers | 0.0178 % of ANNNNAAN 8-mers | 0.0211 % of ANNNNAAN 8-mers | 0.0223 % of ANNNNAAN 8-mers |
| AGGGTAAA | 0.0706 % of ANNNNAAN 8-mers | 0.0857 % of ANNNNAAN 8-mers | 0.0679 % of ANNNNAAN 8-mers | 0.0966 % of ANNNNAAN 8-mers |
| ACCAAAAG | 0.0236 % of ANNNNAAN 8-mers | 0.0196 % of ANNNNAAN 8-mers | 0.0273 % of ANNNNAAN 8-mers | 0.019 % of ANNNNAAN 8-mers |
| ACTTAAAC | 0.0336 % of ANNNNAAN 8-mers | 0.046 % of ANNNNAAN 8-mers | 0.0277 % of ANNNNAAN 8-mers | 0.0355 % of ANNNNAAN 8-mers |
| AGAGTAAG | 0.0305 % of ANNNNAAN 8-mers | 0.0466 % of ANNNNAAN 8-mers | 0.039 % of ANNNNAAN 8-mers | 0.0297 % of ANNNNAAN 8-mers |
| ACACGAAG | 0.0206 % of ANNNNAAN 8-mers | 0.0196 % of ANNNNAAN 8-mers | 0.0176 % of ANNNNAAN 8-mers | 0.0157 % of ANNNNAAN 8-mers |
| ATTAAAAT | 0.614 % of ANNNNAAN 8-mers | 0.636 % of ANNNNAAN 8-mers | 0.228 % of ANNNNAAN 8-mers | 0.204 % of ANNNNAAN 8-mers |
| AAATGAAG | 0.17 % of ANNNNAAN 8-mers | 0.188 % of ANNNNAAN 8-mers | 0.186 % of ANNNNAAN 8-mers | 0.2 % of ANNNNAAN 8-mers |
| ATTGCAAC | 0.0256 % of ANNNNAAN 8-mers | 0.0178 % of ANNNNAAN 8-mers | 0.0195 % of ANNNNAAN 8-mers | 0.0272 % of ANNNNAAN 8-mers |
| AACGTAAC | 0.0179 % of ANNNNAAN 8-mers | 0.0236 % of ANNNNAAN 8-mers | 0.0211 % of ANNNNAAN 8-mers | 0.0272 % of ANNNNAAN 8-mers |
| ACTTCAAC | 0.0145 % of ANNNNAAN 8-mers | 0.015 % of ANNNNAAN 8-mers | 0.0121 % of ANNNNAAN 8-mers | 0.0231 % of ANNNNAAN 8-mers |
| ACAAAAAG | 0.0549 % of ANNNNAAN 8-mers | 0.0489 % of ANNNNAAN 8-mers | 0.0683 % of ANNNNAAN 8-mers | 0.0429 % of ANNNNAAN 8-mers |

| Sequence | binding signal (POU1 (OCT1 POU domain)) | binding signal (POU2 (OCT2 POU domain)) | binding signal [1] | binding signal [2] |
| --- | --- | --- | --- | --- |
| AGTCCAAA | 0.0256 % of ANNNNAAN 8-mers | 0.0299 % of ANNNNAAN 8-mers | 0.0332 % of ANNNNAAN 8-mers | 0.0281 % of ANNNNAAN 8-mers |
| AGCGGAAG | 0.0202 % of ANNNNAAN 8-mers | 0.0196 % of ANNNNAAN 8-mers | 0.0215 % of ANNNNAAN 8-mers | 0.0173 % of ANNNNAAN 8-mers |
| ACTCTAAG | 0.0214 % of ANNNNAAN 8-mers | 0.0224 % of ANNNNAAN 8-mers | 0.0258 % of ANNNNAAN 8-mers | 0.0206 % of ANNNNAAN 8-mers |
| AGTTCAAT | 0.0446 % of ANNNNAAN 8-mers | 0.0432 % of ANNNNAAN 8-mers | 0.046 % of ANNNNAAN 8-mers | 0.0421 % of ANNNNAAN 8-mers |
| ACAGAAAT | 0.0568 % of ANNNNAAN 8-mers | 0.0633 % of ANNNNAAN 8-mers | 0.0472 % of ANNNNAAN 8-mers | 0.0504 % of ANNNNAAN 8-mers |
| AAAACAAT | 0.0736 % of ANNNNAAN 8-mers | 0.0604 % of ANNNNAAN 8-mers | 0.0913 % of ANNNNAAN 8-mers | 0.0735 % of ANNNNAAN 8-mers |
| AACCGAAC | 0.013 % of ANNNNAAN 8-mers | 0.0173 % of ANNNNAAN 8-mers | 0.0117 % of ANNNNAAN 8-mers | 0.0198 % of ANNNNAAN 8-mers |
| ACAGAAAC | 0.0278 % of ANNNNAAN 8-mers | 0.0259 % of ANNNNAAN 8-mers | 0.0269 % of ANNNNAAN 8-mers | 0.0231 % of ANNNNAAN 8-mers |
| AATGCAAG | 0.0671 % of ANNNNAAN 8-mers | 0.0512 % of ANNNNAAN 8-mers | 0.0749 % of ANNNNAAN 8-mers | 0.0644 % of ANNNNAAN 8-mers |
| AGGACAAC | 0.0198 % of ANNNNAAN 8-mers | 0.0305 % of ANNNNAAN 8-mers | 0.0187 % of ANNNNAAN 8-mers | 0.0206 % of ANNNNAAN 8-mers |
| ATGTAAAC | 0.249 % of ANNNNAAN 8-mers | 0.196 % of ANNNNAAN 8-mers | 0.293 % of ANNNNAAN 8-mers | 0.227 % of ANNNNAAN 8-mers |
| AGTGAAAT | 0.138 % of ANNNNAAN 8-mers | 0.124 % of ANNNNAAN 8-mers | 0.196 % of ANNNNAAN 8-mers | 0.121 % of ANNNNAAN 8-mers |
| AGCACAAG | 0.0168 % of ANNNNAAN 8-mers | 0.0196 % of ANNNNAAN 8-mers | 0.0183 % of ANNNNAAN 8-mers | 0.0124 % of ANNNNAAN 8-mers |
| ACCCGAAT | 0.0233 % of ANNNNAAN 8-mers | 0.0386 % of ANNNNAAN 8-mers | 0.0219 % of ANNNNAAN 8-mers | 0.0248 % of ANNNNAAN 8-mers |
| ACGTTAAA | 0.0412 % of ANNNNAAN 8-mers | 0.0506 % of ANNNNAAN 8-mers | 0.0371 % of ANNNNAAN 8-mers | 0.0421 % of ANNNNAAN 8-mers |
| AGCCTAAG | 0.0183 % of ANNNNAAN 8-mers | 0.0207 % of ANNNNAAN 8-mers | 0.0219 % of ANNNNAAN 8-mers | 0.0149 % of ANNNNAAN 8-mers |
